Measurements: paper PMC7862700, “An all-to-all approach to the identification of sequence-specific readers for epigenetic DNA modifications on cytosine”

Experiments:
Assay in all cases: DAPPL (digital affinity profiling via proximity ligation, sequencing); 10 mM Tris-HCl pH 7.5, 50 mM NaCl, 1 mM DTT, 4% glycerol, room temperature, 30 min; GST-TFs on glutathione beads, 16-mer random dsDNA library, 0.1% formaldehyde crosslink after washing; high values mean tight binding
Conditions in all cases: protein: recombinant; tags: N-terminal GST; dsDNA, one strand shown
[1] = molecular target: T1, FLI1 (Homo sapiens, UniProt Q01543 1-452)
T1 sequence: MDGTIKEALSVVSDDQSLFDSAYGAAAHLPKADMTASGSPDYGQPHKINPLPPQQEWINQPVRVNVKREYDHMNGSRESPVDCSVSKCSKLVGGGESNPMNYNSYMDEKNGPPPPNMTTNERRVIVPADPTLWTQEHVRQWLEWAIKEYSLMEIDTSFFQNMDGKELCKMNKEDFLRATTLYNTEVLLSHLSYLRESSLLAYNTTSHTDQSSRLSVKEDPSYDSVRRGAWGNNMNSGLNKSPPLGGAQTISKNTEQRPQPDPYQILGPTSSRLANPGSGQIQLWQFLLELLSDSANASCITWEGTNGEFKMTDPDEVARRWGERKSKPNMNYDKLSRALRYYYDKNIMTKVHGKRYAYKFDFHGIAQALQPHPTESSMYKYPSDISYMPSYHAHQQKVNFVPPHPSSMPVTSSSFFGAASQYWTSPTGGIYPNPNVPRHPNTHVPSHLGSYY
Summary of the method: (§1)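 After expression in yeast as GST fusions, human transcription factors were bound to glutathione beads, DNA-barcoded and mixed with a tag-only sample. The pools were incubated with 200 nmole of a 16-mer random double-stranded DNA library in Tris/NaCl/DTT/glycerol buffer (30 min, room temperature), washed and crosslinked with 0.1% formaldehyde. Proximity ligation with BsaI/T4 ligase ran for 1 h at 37 °C, before PCR amplification and sequencing on an Illumina NextSeq500. Binding signal is a hexamer's read frequency for a factor divided by its frequency for the tag-only sample.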

[2] = molecular target: T2, ELK1 (Homo sapiens, UniProt P19419 1-428)
T2 sequence: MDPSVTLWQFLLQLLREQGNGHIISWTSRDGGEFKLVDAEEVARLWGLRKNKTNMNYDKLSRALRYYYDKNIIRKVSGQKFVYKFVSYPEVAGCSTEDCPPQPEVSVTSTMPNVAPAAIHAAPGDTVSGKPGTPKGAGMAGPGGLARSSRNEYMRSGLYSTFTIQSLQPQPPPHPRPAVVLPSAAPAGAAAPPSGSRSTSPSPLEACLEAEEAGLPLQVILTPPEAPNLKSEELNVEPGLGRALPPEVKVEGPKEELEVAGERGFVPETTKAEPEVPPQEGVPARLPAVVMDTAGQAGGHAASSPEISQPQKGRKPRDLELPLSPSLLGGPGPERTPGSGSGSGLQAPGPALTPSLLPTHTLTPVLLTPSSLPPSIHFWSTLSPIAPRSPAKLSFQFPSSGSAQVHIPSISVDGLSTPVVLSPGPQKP
Summary of the method: as §1

[3] = molecular target: T3, GABPA (Homo sapiens, UniProt Q06546 1-454)
T3 sequence: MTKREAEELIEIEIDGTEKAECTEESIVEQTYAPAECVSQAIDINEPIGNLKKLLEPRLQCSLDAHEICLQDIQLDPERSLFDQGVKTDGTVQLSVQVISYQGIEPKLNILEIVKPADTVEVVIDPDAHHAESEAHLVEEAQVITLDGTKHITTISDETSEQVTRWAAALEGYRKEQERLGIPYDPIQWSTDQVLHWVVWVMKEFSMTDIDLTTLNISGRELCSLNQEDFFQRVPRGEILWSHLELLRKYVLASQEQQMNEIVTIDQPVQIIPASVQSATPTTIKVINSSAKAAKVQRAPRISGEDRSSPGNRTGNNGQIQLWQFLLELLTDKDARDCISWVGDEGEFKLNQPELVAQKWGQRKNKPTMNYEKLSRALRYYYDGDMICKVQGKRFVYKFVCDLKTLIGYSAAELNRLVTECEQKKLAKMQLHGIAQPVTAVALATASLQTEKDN
Summary of the method: as §1

[4] = molecular target: T4, ERG (Homo sapiens, UniProt P11308 1-479)
T4 sequence: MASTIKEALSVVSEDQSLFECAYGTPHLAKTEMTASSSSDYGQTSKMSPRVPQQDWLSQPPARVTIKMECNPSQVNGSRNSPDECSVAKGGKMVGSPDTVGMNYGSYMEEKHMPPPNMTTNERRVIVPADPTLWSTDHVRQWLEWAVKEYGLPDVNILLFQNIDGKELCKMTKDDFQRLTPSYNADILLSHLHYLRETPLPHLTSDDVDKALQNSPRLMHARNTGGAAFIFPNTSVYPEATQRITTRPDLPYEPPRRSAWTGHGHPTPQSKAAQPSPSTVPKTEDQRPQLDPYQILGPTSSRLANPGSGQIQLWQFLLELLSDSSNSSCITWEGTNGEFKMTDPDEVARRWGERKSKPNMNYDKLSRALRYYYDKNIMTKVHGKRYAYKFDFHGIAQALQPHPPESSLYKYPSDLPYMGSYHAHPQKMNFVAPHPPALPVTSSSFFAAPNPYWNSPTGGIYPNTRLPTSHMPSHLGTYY
Summary of the method: as §1

[5] = molecular target: ELF1 (Homo sapiens, UniProt P32519 1-619)
Chain of ELF1 (P32519 whole entry): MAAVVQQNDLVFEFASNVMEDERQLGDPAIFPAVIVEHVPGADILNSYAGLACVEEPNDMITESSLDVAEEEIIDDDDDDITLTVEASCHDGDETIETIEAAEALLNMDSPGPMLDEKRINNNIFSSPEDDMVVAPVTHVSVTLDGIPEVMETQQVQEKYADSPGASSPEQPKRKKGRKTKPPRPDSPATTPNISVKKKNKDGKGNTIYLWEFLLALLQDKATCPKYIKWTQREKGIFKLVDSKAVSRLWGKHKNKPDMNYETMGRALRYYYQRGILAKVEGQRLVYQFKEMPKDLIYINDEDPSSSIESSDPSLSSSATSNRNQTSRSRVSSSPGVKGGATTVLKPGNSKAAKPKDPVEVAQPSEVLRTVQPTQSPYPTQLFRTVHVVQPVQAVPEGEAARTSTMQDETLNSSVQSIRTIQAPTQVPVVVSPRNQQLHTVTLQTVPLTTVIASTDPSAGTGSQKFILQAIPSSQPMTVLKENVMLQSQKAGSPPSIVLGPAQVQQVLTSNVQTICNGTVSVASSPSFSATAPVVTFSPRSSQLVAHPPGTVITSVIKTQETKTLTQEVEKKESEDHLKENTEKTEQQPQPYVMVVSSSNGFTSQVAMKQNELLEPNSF
Summary of the method: as §1

[6] = molecular target: T5, EHF (Homo sapiens, UniProt Q9NZC4 1-300)
T5 sequence: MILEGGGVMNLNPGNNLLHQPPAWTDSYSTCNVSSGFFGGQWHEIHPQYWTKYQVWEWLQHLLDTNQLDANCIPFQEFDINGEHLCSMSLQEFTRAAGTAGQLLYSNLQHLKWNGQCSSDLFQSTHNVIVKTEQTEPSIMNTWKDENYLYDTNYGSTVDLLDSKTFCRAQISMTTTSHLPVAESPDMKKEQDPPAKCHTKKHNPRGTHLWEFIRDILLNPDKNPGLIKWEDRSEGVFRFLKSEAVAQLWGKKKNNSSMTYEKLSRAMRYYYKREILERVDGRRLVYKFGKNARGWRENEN
Summary of the method: as §1

[7] = molecular target: SPI1 (Homo sapiens, UniProt P17947 1-270)
Summary of the method: as §1

[8] = molecular target: SPIB (Homo sapiens, UniProt Q01892 1-262)
Chain of SPIB (Q01892 whole entry): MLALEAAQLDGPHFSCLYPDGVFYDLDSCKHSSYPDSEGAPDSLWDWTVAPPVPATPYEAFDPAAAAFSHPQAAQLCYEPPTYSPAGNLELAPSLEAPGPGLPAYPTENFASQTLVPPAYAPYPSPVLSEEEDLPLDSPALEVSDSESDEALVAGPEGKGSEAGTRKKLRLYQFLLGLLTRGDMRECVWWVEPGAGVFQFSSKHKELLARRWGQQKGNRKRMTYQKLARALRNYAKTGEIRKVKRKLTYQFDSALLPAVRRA
Summary of the method: as §1

[9] = molecular target: T6, ELK3 (Homo sapiens, UniProt P41970 1-407)
T6 sequence: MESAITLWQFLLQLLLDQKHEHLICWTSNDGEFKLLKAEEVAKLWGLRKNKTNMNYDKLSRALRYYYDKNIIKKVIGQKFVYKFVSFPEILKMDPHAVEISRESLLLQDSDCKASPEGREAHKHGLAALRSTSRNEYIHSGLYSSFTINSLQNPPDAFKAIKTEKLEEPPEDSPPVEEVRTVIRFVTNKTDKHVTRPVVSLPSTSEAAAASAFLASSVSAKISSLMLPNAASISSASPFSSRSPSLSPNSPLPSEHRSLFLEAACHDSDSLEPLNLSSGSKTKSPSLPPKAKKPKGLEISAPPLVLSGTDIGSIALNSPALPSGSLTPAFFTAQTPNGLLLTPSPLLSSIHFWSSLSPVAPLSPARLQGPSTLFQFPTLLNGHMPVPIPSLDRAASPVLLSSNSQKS
Summary of the method: as §1

| Sequence | binding signal [1] | binding signal [2] | binding signal [3] | binding signal [4] | binding signal [5] | binding signal [6] | binding signal [7] | binding signal [8] | binding signal [9] |
| --- | --- | --- | --- | --- | --- | --- | --- | --- | --- |
| CCATAA | 1.15 fold enrichment (6-mer frequency, TF over GST control) | 1.15 fold enrichment (6-mer frequency, TF over GST control) | 1.19 fold enrichment (6-mer frequency, TF over GST control) | 1.17 fold enrichment (6-mer frequency, TF over GST control) | 1.15 fold enrichment (6-mer frequency, TF over GST control) | 1.05 fold enrichment (6-mer frequency, TF over GST control) | 1.17 fold enrichment (6-mer frequency, TF over GST control) | 1.16 fold enrichment (6-mer frequency, TF over GST control) | 1.22 fold enrichment (6-mer frequency, TF over GST control) |
| TCCAAG | 1.16 fold enrichment (6-mer frequency, TF over GST control) | 1.1 fold enrichment (6-mer frequency, TF over GST control) | 1.16 fold enrichment (6-mer frequency, TF over GST control) | 1.02 fold enrichment (6-mer frequency, TF over GST control) | 1.17 fold enrichment (6-mer frequency, TF over GST control) | 1.06 fold enrichment (6-mer frequency, TF over GST control) | 1.03 fold enrichment (6-mer frequency, TF over GST control) | 1.09 fold enrichment (6-mer frequency, TF over GST control) | 1.08 fold enrichment (6-mer frequency, TF over GST control) |
| CTTCAG | 1.34 fold enrichment (6-mer frequency, TF over GST control) | 1.25 fold enrichment (6-mer frequency, TF over GST control) | 1.3 fold enrichment (6-mer frequency, TF over GST control) | 1.32 fold enrichment (6-mer frequency, TF over GST control) | 1.36 fold enrichment (6-mer frequency, TF over GST control) | 1.34 fold enrichment (6-mer frequency, TF over GST control) | 1.29 fold enrichment (6-mer frequency, TF over GST control) | 1.28 fold enrichment (6-mer frequency, TF over GST control) | 1.34 fold enrichment (6-mer frequency, TF over GST control) |
| TGTTGC | 1.33 fold enrichment (6-mer frequency, TF over GST control) | 1.32 fold enrichment (6-mer frequency, TF over GST control) | 1.33 fold enrichment (6-mer frequency, TF over GST control) | 1.3 fold enrichment (6-mer frequency, TF over GST control) | 1.31 fold enrichment (6-mer frequency, TF over GST control) | 1.3 fold enrichment (6-mer frequency, TF over GST control) | 1.33 fold enrichment (6-mer frequency, TF over GST control) | 1.35 fold enrichment (6-mer frequency, TF over GST control) | 1.4 fold enrichment (6-mer frequency, TF over GST control) |
| GCTTCG | 1.3 fold enrichment (6-mer frequency, TF over GST control) | 1.46 fold enrichment (6-mer frequency, TF over GST control) | 1.35 fold enrichment (6-mer frequency, TF over GST control) | 1.36 fold enrichment (6-mer frequency, TF over GST control) | 1.32 fold enrichment (6-mer frequency, TF over GST control) | 1.26 fold enrichment (6-mer frequency, TF over GST control) | 1.26 fold enrichment (6-mer frequency, TF over GST control) | 1.3 fold enrichment (6-mer frequency, TF over GST control) | 1.4 fold enrichment (6-mer frequency, TF over GST control) |
| TTATGG | 1.42 fold enrichment (6-mer frequency, TF over GST control) | 1.39 fold enrichment (6-mer frequency, TF over GST control) | 1.39 fold enrichment (6-mer frequency, TF over GST control) | 1.3 fold enrichment (6-mer frequency, TF over GST control) | 1.3 fold enrichment (6-mer frequency, TF over GST control) | 1.46 fold enrichment (6-mer frequency, TF over GST control) | 1.34 fold enrichment (6-mer frequency, TF over GST control) | 1.44 fold enrichment (6-mer frequency, TF over GST control) | 1.39 fold enrichment (6-mer frequency, TF over GST control) |
| TGATGG | 1.24 fold enrichment (6-mer frequency, TF over GST control) | 1.27 fold enrichment (6-mer frequency, TF over GST control) | 1.29 fold enrichment (6-mer frequency, TF over GST control) | 1.24 fold enrichment (6-mer frequency, TF over GST control) | 1.24 fold enrichment (6-mer frequency, TF over GST control) | 1.31 fold enrichment (6-mer frequency, TF over GST control) | 1.28 fold enrichment (6-mer frequency, TF over GST control) | 1.39 fold enrichment (6-mer frequency, TF over GST control) | 1.16 fold enrichment (6-mer frequency, TF over GST control) |
